Screening data from PubChem.
Pol kappa inh: qHTS for Inhibitors of Polymerase Kappa; DNA polymerase kappa (Homo sapiens), Q9UBT6; purified Pol kappa, fluorescent DNA synthesis assay, 10 min; Potency, µM (series often up to 107 µM), for inactives: at the highest dose activity, negative = inhibition, most hits filed as inhibitors; actives 0.53% (n = 400,000); AID 588579, 2011; note: % is set by controls: 0 for no effect and ±100 for the full control effect
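Kinetic fluorescence readout at 0 and 10 min followed reaction start with substrate at 50 nM final. Beforehand, enzyme (10 nM Pol kappa) stood 15 min with compound at room temperature; buffer-only wells were negative controls.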
FEN1 inh: qHTS Assay for the Inhibitors of Human Flap endonuclease 1 (FEN1) | AID 588795, 2011 | P39748 | Potency, µM (titrated, usually from 114 µM), for the others: top-dose activity change, negative = inhibition, usual class: inhibitors | actives 0.35% (n = 390,000) | Recombinant FEN1 flap cleavage, fluorescence, 15 min; note: % is set by controls: 0 for no effect and ±100 for the full control effect; nearly all actives have a fitted effect of over 65% in size
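Compounds are tested as a concentration series against 10 nM FEN1; after a 15 min room-temperature preincubation, 50 nM substrate starts cleavage, with plate reads at 0 and 15 min. Normalized responses are fitted by a Hill equation.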
POLB inh: qHTS Assay for Inhibitors of DNA Polymerase Beta | P06746 | Pol beta primer extension/strand displacement, fluorescence kinetic | Potency, µM (highest dose often 114 µM), without a hit: top-dose activity change, negative = inhibition, hits mostly inhibitors | actives 1.3% (n = 340,000); note: % is set by controls: 0 for no effect and ±100 for the full control effect
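Preincubation: enzyme (10 nM) with compound, 15 min, RT. Reaction: substrate added to 50 nM final. Reads: 0 and 10 min. Analysis: normalized, Hill fit.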
TDP1 block: qHTS Assay for Inhibitors of Tyrosyl-DNA Phosphodiesterase (TDP1). Tyrosyl-DNA phosphodiesterase 1 (Homo sapiens), Q9NUW8. recombinant TDP1, AlphaScreen DNA substrate cleavage. Potency, µM (top dose mostly 130 µM), without a hit: top-dose activity change, negative = inhibition, hits mostly inhibitors. actives 0.28% (n = 350,000). AID 485290, 2010; note: % is set by controls: 0 for no effect and ±100 for the full control effect; nearly all actives have a fitted effect of over 40% in size
Target sequence (Q9NUW8 whole entry, looked up): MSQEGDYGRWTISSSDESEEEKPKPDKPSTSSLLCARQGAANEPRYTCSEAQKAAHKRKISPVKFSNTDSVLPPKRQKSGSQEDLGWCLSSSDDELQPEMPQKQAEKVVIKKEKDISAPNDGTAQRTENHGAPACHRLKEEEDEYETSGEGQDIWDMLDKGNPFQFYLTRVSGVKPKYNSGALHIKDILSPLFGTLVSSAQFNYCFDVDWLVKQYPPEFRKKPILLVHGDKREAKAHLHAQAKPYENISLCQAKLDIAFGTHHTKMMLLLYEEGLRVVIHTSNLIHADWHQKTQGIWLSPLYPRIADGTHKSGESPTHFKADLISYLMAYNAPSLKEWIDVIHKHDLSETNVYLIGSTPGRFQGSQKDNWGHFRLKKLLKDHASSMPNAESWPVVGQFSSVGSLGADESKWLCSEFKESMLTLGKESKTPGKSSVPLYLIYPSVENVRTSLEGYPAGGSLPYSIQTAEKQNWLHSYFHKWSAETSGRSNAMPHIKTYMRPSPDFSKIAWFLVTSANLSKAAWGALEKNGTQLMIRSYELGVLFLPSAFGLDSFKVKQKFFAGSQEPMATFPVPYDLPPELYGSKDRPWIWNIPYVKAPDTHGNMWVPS
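Here, a 5' biotin and 3' phosphotyrosine-FITC DNA oligonucleotide reports Tdp1 activity: intact substrate bridges AlphaScreen beads, while cleavage leaves a 3' phosphate and drops signal. All incubations at room temperature.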
POLH inh: qHTS for Inhibitors of Polymerase Eta | recombinant Pol eta, fluorescent DNA replication assay | Potency, µM (doses to about 114 µM), inactives show at the highest dose activity change, negative = inhibition, usual class: inhibitors | actives 1.2% (n = 390,000) | AID 588591, 2011; note: % is set by controls: 0 for no effect and ±100 for the full control effect
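Pol eta (10 nM) was preincubated with compounds for 15 min at room temperature, after which fluorescent replication substrate (50 nM final) was added to start the reaction. Fluorescence was read kinetically at 0 and 10 min.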
POLI inh: qHTS for Inhibitors of Polymerase Iota. DNA polymerase iota (Homo sapiens), Q9UNA4. Pol iota fluorescent replication assay, 10 min. Potency, µM (doses to about 115 µM), inactives show top-dose activity, negative = inhibition, hits mostly inhibitors. actives 1% (n = 390,000). AID 588590, 2011
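Pol iota at 10 nM preincubated 15 min with compounds at room temperature; reaction started with fluorescent substrate, 50 nM final. Fluorescence read kinetically at 0 and 10 min; buffer-only wells as negative control.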
* hit, by the source's call; ? = inconclusive; . = no result shown; [ ] = dose if it differs, or a comment. This is a sample that favours compounds with a hit; in the whole collection about 2.4% have one here. Calls come from the whole dose curve; as a rule, active = well fitted curve in the direction sought with a large enough effect; inconclusive = small, poorly fitted or top-dose-only effect, or another doubt; inactive = no such curve, though single readings can be large; an effect the other way counts as inactive or inconclusive. Potency is the fitted concentration of half-maximal effect.

SMILES	Pol kappa inh	FEN1 inh	POLB inh	TDP1 block	POLH inh	POLI inh
CCOc1ccc(C(=O)Nc2cccc(NC(=O)c3ccco3)c2)cc1Cl	0.0%	89.1µM*	-22.5%	0.4%[12.3 µM]	-11.0%	89.1µM*
O=C1CCC[C@@H]2CC(Nc3ccccc3)C[C@@H]3CCN1[C@H]23 (stereo not given in full)	-5.4%	16.9%	.	.	.	27.6%
COc1ccc2nc3oc(C(=O)Nc4cccc(C(F)(F)F)c4)cc3cc2c1	-2.6%[60.1 µM]	-5.8%	8.2%	4.4%	-3.4%	2.5%
Cc1cnc2ccc3ccccc3c2c1C	-0.3%	?	.	.	.	25.6%
Cc1ccc(C)c(OCCn2ccnc2)c1	79.4µM*	-16.0%	10µM*	.	31.6µM*	39.8µM*
Cc1cccc(C(=O)N/N=C/c2ccoc2)c1	?	19.1%	25.1µM*	28.2µM*	?	?
O=C(c1cnccn1)N1CCC2(CCCN(C(c3ccccc3)c3ccccc3)C2)CC1	1.5%[60.1 µM]	.	.	.	.	.
Cc1cc(C)c([N+](=O)[O-])cc1-c1ccc(/C=N/c2c(-c3ccco3)nc3ccccn23)o1	?	?	50.1µM*	5.2%	-4.6%	?
CC1CCCCC12NC(=O)N(Cc1cc(=O)n3ccsc3n1)C2=O (stereo not given)	-13.0%	-14.4%	?	-1.2%	-3.8%	79.4µM*
Cc1ccc(NC(=O)CSc2sc3c(O)cc(=O)[nH]c3c2C#N)c(F)c1	-21.0%	-5.2%	-19.9%	.	56.2µM*	?
COc1cc(C2OCC3C(c4ccc(OC5OC(CO)C(O)C(O)C5O)c(OC)c4)OCC23)ccc1O (stereo not given)	?	10.2%	?	-3.8%	?	70.8µM*
COc1ccc(Br)cc1/C=N/NC(=O)c1cccnc1	-7.7%	12.1%	23.7%	1.8%	19.1%	-24.2%
CCOC(=O)COc1c(Br)cc(C2NC(=O)NC(C)=C2C(C)=O)cc1OC (stereo not given)	?	-9.2%	?	-2.5%	22.4µM*	?
O=C1NC(=O)/C(=C/c2ccco2)N1	3.0%	-0.3%	.	-0.1%	-9.4%	50.4%
CC(NC(=O)COC(=O)c1cc([N+](=O)[O-])ccc1N1CCOCC1)c1ccccc1 (stereo not given)	-5.2%	-6.4%	-0.8%	6.8%	-21.3%	22.4%
CCn1cc(C(=O)O)c(=O)c2cc(F)c(N3CCN(C(=S)NC(=O)c4cc(OC)cc(OC)c4)CC3)cc21	-4.2%	21.5%	-7.1%	44.7µM*	2.0%	?
Cc1ccc(NS(=O)(=O)c2cc3c(cc2F)NC(=O)CC3)cc1C	.	.	.	0.4%	.	.
COC(=O)c1c(Cl)c2n3ccccc3c(C)c(-c3ccccc3)c-2c1C(=O)OC	-7.1%	-1.1%	11.0%	-3.0%	?	?
Cc1nnc(SCC(=O)Nc2sccc2C(N)=O)s1	-12.6%	-13.6%	.	3.6%	-12.3%	?
CN(C)c1ccc(C=c2c3ccccc3n3c2cc(-c2ccc(Cl)cc2)[n+]3C)cc1	-10.8%	22.4µM*	.	.	?	?
CCCN1CCN(CCCNC(=O)c2ccc3c(c2)sc2nc(-c4ccc(OCC)cc4)cn23)CC1	-11.7%	-15.9%	?	-2.0%	-24.4%	79.4µM*
O=C(OCC(=O)N1CCCc2ccccc21)c1ccc(Br)o1	-15.1%	-4.2%	-0.5%	4.1%	-3.6%	4.4%
CCOc1ccc(CC(=O)Nc2cccc(-c3ccc4nnc(C)n4n3)c2)cc1	9.8%	0.7%	-0.5%	8.1%	2.0%	10.2%
CC(=O)c1c(C)oc2c1cc(NS(=O)(=O)c1ccc(Cl)c(C)c1)c1ccccc12	2.8%	-8.6%	48.3%	.	5.4%	46.3%
O=C(O)C1CC=CCC1C(=O)Nc1ccccc1 (stereo not given)	-5.7%	-3.2%	31.6µM*	22.4µM*	?	10.4%
SMILES	Pol kappa inh	FEN1 inh	POLB inh	TDP1 block	POLH inh	POLI inh
CCSc1cc(N2CCCC2)nc(-c2ccc(C)cc2)n1	?	89.1µM*	0.3%	5.3%	3.8%	?
Cc1nnc(SCC(=O)Nc2sccc2C#N)n1Cc1ccccc1	?	0.9%	35.5µM*	-1.0%	-62.7%	20µM*
O=C(CCCN1C(=O)/C(=C\c2ccco2)SC1=S)Nc1ccc2ccccc2c1	-13.5%	-3.8%	20µM*	7.9%	?	214.6%
CN(C)C(CNS(=O)(=O)c1ccc(Cl)cc1F)c1ccco1 (stereo not given)	-3.2%	2.8%	.	2.6%	-12.6%	1.3%
COc1cc2c(O)cc(C(=O)O)c(-c3cc(OC)c(OC)c(OC)c3)c2cc1OC	8.4%	-3.5%	.	.	89.1µM*	?
CC(=O)NCCNc1ncnc2ccc(-c3cccc(NS(C)(=O)=O)c3)cc12	1.1%[60.1 µM]	.	.	.	.	.
CC(C)(C)C(=O)Cn1c(=O)n(-c2ccc(Cl)c(Cl)c2)c(=O)c2c3c(sc21)CCCC3	-18.0%	1.2%	4.1%	-2.7%	-6.9%	-2.4%
N#Cc1ccsc1NC(=O)CSc1nnnn1-c1ccc(O)cc1	0.0%	-22.8%	?	.	50.1µM*	?
CC(=O)Nc1ccc(-c2nnc3n(CC(C)C)c(=O)c4ccccc4n23)cc1	-1.5%	9.8%	-5.1%	5.7%	2.1%	-12.2%
CCOC(=O)c1sc(N2N=C(C)C(N=Nc3cccc(C)c3)C2=O)nc1C (stereo not given)	89.1µM*	-23.6%	?	.	39.8µM*	50.1µM*
CC(C=NNc1ccc([N+](=O)[O-])cn1)=Cc1ccccc1	-5.6%	-0.3%	.	.	-9.7%	58.1%
Cc1ccc2c(C(=O)CNc3nccs3)c[nH]c2c1	6.4%	-4.3%	.	.	.	17.8%
COc1ccccc1CNC(=O)c1ccc(CS(=O)(=O)c2ccc(C)cc2)o1	?	-14.7%	89.1µM*	-10.8%	44.7µM*	70.8µM*
Cc1c(NC(=O)c2ccco2)cccc1-c1nc2cccnc2s1	-18.8%	5.8%	-3.6%	9.3%	44.7µM*	?
CCN(CC(=O)NC1CCS(=O)(=O)C1)S(=O)(=O)c1ccc(F)cc1 (stereo not given)	-22.5%	-5.0%	15.8µM*	-2.4%	?	-45.6%
Cc1ccc(C(=O)COC(=O)C(Cc2c[nH]c3ccccc23)NC(=O)c2ccc(C(C)(C)C)cc2)cc1 (stereo not given)	-17.5%[60.1 µM]	1.1%	13.6%	0.0%	-9.5%	-22.5%
COc1cc(/C=C/C(=O)OCC(=O)Nc2ccc(Cl)cn2)ccc1O	?	10.8%	.	28.2µM*	56.2µM*	35.5µM*
